Screening results deposited in PubChem BioAssay by National Center for Advancing Translational Sciences (NCATS).
Sfp inh = Sfp phosphopantetheinyl transferase inhibition; Biochemical Sfp PPTase activity, qHTS; Potency, µM, for the others: largest response in the series, negative = inhibition, usual class: inhibitors; actives 3.5% (n = 310,000); AID 1490;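 also: the enzyme is Sfp with the accession as filed and its product quenches rhodamine fluorescence; 0% = enzyme reaction without inhibitor and -100% = no enzyme wells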
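Sfp 15 nM + cpd, 15 min RT; start w/ rhodamine-CoA 5 uM, BHQ-2-YbbR 12.5 uM (final); 50 mM Hepes pH 7.6, 10 mM MgCl2, 0.01% NP-40, 0.01% BSA; read 525/598 nm at 0 and 30 min.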
Gal4-VP16 FLuc = inhibits Gal4-VP16 luciferase reporter, ROR gamma counter-screen. Drosophila S2 Gal4-VP16 UAS-luciferase, luminescence, 20 h. actives 3.5% (n = 310,000). Potency, µM (top dose mostly 53.6 µM), for the others: at the highest dose activity, negative = inhibition, most hits filed as inhibitors;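 also: Gal4-VP16 expression switched on by copper sulfate through the metallothionein promoter; nearly all actives have a fitted effect of over 50% in size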
PLK1 PBD inh = PLK1 (human) polo-box domain binding inhibition; P53350; Plk1 PBD binding of FITC phosphopeptide, fluorescence polarization; Potency, µM, inactives show max response, negative = inhibition, hits mostly inhibitors; actives 2.8% (n = 360,000); AID 720504; also: series mostly up to about 57 µM; nearly all actives have a fitted effect of over 65% in size
ALDH1A1 block = inhibitors of human aldehyde dehydrogenase 1A1; P00352; Purified ALDH1A1, NADH fluorescence, propionaldehyde substrate; Potency, µM (series often up to 75.3 µM), inactives show top-dose activity, negative = inhibition, actives largely listed as inhibitors; actives 7.3% (n = 220,000); AID 1030; active = well fitted inhibition curve with a large enough effect, not every such curve was filed as active; inconclusive = small, poorly fitted or top-dose-only effect, or another doubt; inactive = no such curve, though single readings can be large or run the other way;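 also: plate controls were no enzyme wells and a reference inhibitor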
RORgamma inh = ROR gamma (mouse) transcription inhibition | P51450 | Drosophila S2 Gal4-RORgamma UAS-luciferase reporter, 20 h | Potency, µM (doses to about 53.6 µM), without a hit: top-dose activity change, negative = inhibition, most hits filed as inhibitors | actives 5.4% (n = 310,000); also: nearly all actives have a fitted effect of over 60% in size
Target sequence (P51450 whole entry, looked up, the tested form may be a part): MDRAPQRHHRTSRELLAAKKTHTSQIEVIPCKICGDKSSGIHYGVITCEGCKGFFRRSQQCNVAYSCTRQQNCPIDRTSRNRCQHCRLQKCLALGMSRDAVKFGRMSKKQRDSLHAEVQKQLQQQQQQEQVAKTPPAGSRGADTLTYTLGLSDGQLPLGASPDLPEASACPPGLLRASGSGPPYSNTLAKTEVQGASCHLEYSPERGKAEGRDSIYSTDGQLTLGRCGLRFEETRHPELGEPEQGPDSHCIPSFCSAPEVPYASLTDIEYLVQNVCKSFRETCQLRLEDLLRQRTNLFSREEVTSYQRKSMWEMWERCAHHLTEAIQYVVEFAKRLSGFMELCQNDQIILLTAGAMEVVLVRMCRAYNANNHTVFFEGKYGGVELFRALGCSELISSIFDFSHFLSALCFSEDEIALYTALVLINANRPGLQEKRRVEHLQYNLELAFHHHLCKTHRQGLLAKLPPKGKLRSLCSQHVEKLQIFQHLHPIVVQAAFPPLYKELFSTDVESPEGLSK
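A Gal4/UAS one-hybrid system in insect cells: metallothionein-promoter Gal4–ROR gamma fusion plus Photinus luciferase reporter. Copper sulfate 700 uM final, 20 hr ambient incubation, luminescent detection after 10 min with reagent.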
The depositor's hits bear a star; ? = inconclusive; nt = no result given; [ ] = another dose, or the depositor's remark. Compounds with a hit are over-represented: about 12% of the library has one in this group of screens. Unless noted, calls follow the shape of the dose curve; as a rule, active = well fitted curve in the direction sought with a large enough effect; inconclusive = small, poorly fitted or top-dose-only effect, or another doubt; inactive = no such curve, though single readings can be large; an effect the other way counts as inactive or inconclusive. Unless noted, % is scaled to controls: 0 for no effect and ±100 for the full control effect; potency is read from the fitted curve at half-maximal effect.

SMILES | Sfp inh | Gal4-VP16 FLuc | PLK1 PBD inh | ALDH1A1 block | RORgamma inh
CCOC(=O)N1CCN(Cc2ccc(O)c3ncccc23)CC1 | 24% | 5µM* | 27µM* | 25µM* | 2.5µM*
COc1ccc(OC)c(-n2c(CN3CCC(C(N)=O)CC3)nc3ccccc3c2=O)c1 | 35µM* | 17% | -6% | 20µM* | ?
Cn1c(=O)n(C)c2cc(/C=N/NC(=S)NCc3ccccc3)ccc21 | -10% | ? | -21% | ? | 10µM*
O=C(N/N=C/c1cn(Cc2ccccc2)c2ccccc12)c1ccncc1 | -6% | ? | -2% | 14µM* | 2.8µM*
O=C(Nc1ccc(NC(=O)c2ccco2)cc1)c1ccc2c(c1)OCO2 | -14% | ? | -5% | ? | 22µM*
CC(=O)c1cccc(NC(=S)NNC(=O)c2ccc(C)c([N+](=O)[O-])c2)c1 | 19% | -17% | -22% | ? | -8%
O=c1cc(-c2ccc(C3CCCCC3)cc2)[nH][nH]1 | 0% | 5% | 24µM* | -5% | -14%
CN[C@H]1C[C@@H](c2ccccc2)N(C(C)=O)C[C@H]1CO | nt | nt | -7% | nt | nt
COc1cccc(-c2cc3c(=O)n(-c4ccccc4)c(=S)[nH]c3s2)c1 | -3% | 2.5µM* | -30% | ? | 0.89µM*
CCOC(=O)N1CCN(Cc2ccc(F)cc2F)CC1 | -24% | 6% | -2% | ? | 6%
O=C(Cc1ccccc1)N1CCN(C(=O)c2ccco2)CC1 | -10% | 6% | -2% | 20µM* | -17%
CC(=O)Oc1ccccc1Cn1c(C)c(C(=O)NCc2ccccc2C(F)(F)F)sc1=O | nt | nt | 1% | nt | nt
CC(/C=N\NC(=O)Cn1c(C)nc2ccccc21)=C\c1ccccc1 | 16% | 13µM* | -11% | 5% | 21%
NC(=O)C1CCN(C(=O)CSc2nc3ccccc3o2)CC1 | 27% | 4% | 2% | 19% | 2%
CC(=O)Nc1ccc(NC(=O)COc2ccc(-c3ccc(C#N)cc3)cc2)cc1 | nt | nt | -7% | nt | nt
CCCc1cc(Nc2ccccc2OCC)n2ncnc2n1 | 5% | ? | -22% | 10% | 11µM*
COc1ccc(/C=C(\C#N)C(=O)c2cccn2C)cc1 | -5% | 9% | -10% | nt | ?
O=C(CNc1ccc(Cl)cc1)NNC(=S)NCc1ccccc1 | 5% | ? | -18% | ? | 10µM*
COc1ccccc1CNc1cc(-c2cccc(NS(C)(=O)=O)c2)ncn1 | -9% | 2% | nt | -2% | 33%
CC1(C(=O)NCc2ccccc2)CN(S(C)(=O)=O)CC(=O)N1Cc1cccs1 (stereo unspecified) | nt | nt | -17% | nt | nt
Cc1cc(C)c(-c2c(N)cc(Br)cc2Br)c(N)c1 | nt | nt | -6% | nt | nt
Cc1ccc(NN2C(=O)C=C(c3ccc(Cl)cc3)C2=O)cc1 | ? | 8.9µM* | 4.7µM* | 18% | 7.1µM*
Cc1ccc(C(=O)NC(=S)N2CCCC2)cc1 | 7% | 5µM* | -3% | nt | 0.89µM*
CCOc1ccc(N2C(=O)C3CCCN3C2=S)cc1 (stereo unspecified) | nt | nt | 21µM* | nt | nt
Cc1cccc(C)c1C(O)c1ncc(-c2ccc(F)cc2)[nH]1 (stereo unspecified) | nt | nt | 2% | nt | nt
SMILES | Sfp inh | Gal4-VP16 FLuc | PLK1 PBD inh | ALDH1A1 block | RORgamma inh
Cc1ccc(Cl)cc1NC(=S)N(C)N | ? | 12% | 4% | 13% | -37%
Nc1sc2c(c1C(=O)c1ccccc1)CCCC2 | 50µM* | -9% | 21µM* | 14µM* | -20%
O=C(Nc1nnc2n1CCS2)c1ccco1 | 56µM* | -8% | -21% | nt | ?
Cc1ccc(/C=N/Nc2ccccn2)s1 | ? | 11µM* | -9% | nt | ?
CCOc1ccc(Oc2ccc(NS(=O)(=O)c3ccc(CCC(=O)O)cc3)cc2)cc1 | nt | nt | -17% | nt | nt
CSCC[C@H](NC(=O)[C@@H]1CCCN1C(=O)CNC(=O)[C@H](CCCCN)NC(=O)[C@H](Cc1cnc[nH]1)NC(=O)[C@H](CO)NC(=O)[C@H](CC(C)C)NC(=O)[C@H](CCCNC(=N)N)NC(=O)[C@@H]1CCCN1C(=O)[C@H](CCCNC(=N)N)NC(=O)[C@H](CCC(N)=O)NC(=O)[C@H](CCCNC(=N)N)NC(=O)[C@H](CCCNC(=N)N)NC(=O)[C@H](Cc1ccccc1)NC(=O)[C@@H](N)CCCCN)C(=O)N1CCC[C@H]1C(=O)N[C@@H](Cc1ccccc1)C(=O)O | 11% | -1% | nt | nt | 9%
FC(F)(F)c1ccc(/C=N/n2c(COc3ccccc3)n[nH]c2=S)cc1 | ? | -16% | 27µM* | nt | ?
CCO/C=C1/C(=O)N(CC)c2ccccc21 | 12% | -1% | 15µM* | ? | -11%
N/C(=N\OC(=O)COc1ccc2ccccc2c1Br)c1ccccn1 | 56µM* | -4% | -4% | -10% | 21%
Cc1nc2ccc(NC(=O)CCS(=O)(=O)c3ccc(Cl)cc3)cc2s1 | -8% | ? | 17µM* | ? | 29%
O=Cc1ccc(OCc2cn(CC(=O)c3ccc(O)cc3)nn2)cc1 | nt | nt | -5% | nt | nt
Cc1ccc(C(=O)O)cc1-c1ccc(/C=C2/NC(=O)N(c3ccccc3)C2=O)o1 | 22µM* | 12% | ? | ? | ?
O=[N+]([O-])c1cc2c(cc1/C=N/n1c(-c3ccccn3)n[nH]c1=S)OCO2 | 22µM* | -2% | ? | 28µM* | -16%[10 µM]
Cc1ccc(OCC(=O)N/N=C/c2cc([N+](=O)[O-])ccc2N2CCCCC2)cc1 | 18% | -3% | -5% | ? | 19%
COc1ccc(C2OC(=O)Cc3cc(OC)c(OC)cc32)cc1 (stereo unspecified) | 8% | 18% | -6% | 7% | -25%
Cc1[nH]n(-c2ccccc2)c(=O)c1C=Nc1ccc(S(=O)(=O)Nc2nccs2)cc1 | 15% | 11% | 24µM* | 13µM* | 7%
CC1=CC(C#N)(C#N)C(C#N)(C#N)C(c2ccccc2)N1 (stereo unspecified) | -11% | 1% | nt | ? | -14%[10 µM]
COc1ccc2cc(C3CC=C(CO)CN3S(=O)(=O)c3ccccc3[N+](=O)[O-])n(C(=O)OC(C)(C)C)c2c1 (stereo unspecified) | nt | nt | 0% | nt | nt
Cc1cnc(NC(=O)c2sc3ccccc3c2Cl)s1 | 9% | 5µM* | -11% | ? | 2µM*
CC1(C(=O)NS(=O)(=O)C2CC2)CCCN(C(=O)c2ccc3ccccc3c2)C1 (stereo unspecified) | nt | nt | -10% | nt | nt
Cc1noc(C)c1-c1nccc(NCc2cccnc2)n1 | ? | 23% | nt | -1% | -44%
CCOc1ccc(C(C)NC(=S)NC2CCCCC2)cc1 (stereo unspecified) | 7% | 10µM* | -15% | ? | 3.2µM*
CSc1oc(-c2ccc(F)cc2)nc1S(=O)(=O)c1ccccc1 | 7% | 0% | -7% | 28µM* | ?
CC(C)(C)C(=O)Nc1sc2c(c1-c1nc3ccccc3[nH]1)CCCC2 | 9% | ? | -11% | ? | 0.79µM*
CNC(=O)c1[nH]cnc1C(=O)Nc1cccc(Cl)c1 | nt | nt | -3% | nt | nt
CCCc1nc(SCC(=O)N2CCc3ccccc32)c2c(=O)n(C)c(=O)n(C)c2n1 | 16% | -8% | nt | 7% | 1%
